PubChem BioAssay (Tox21)
Inconclusive results are not listed. Calls of active or inactive are those of the source. Calls come from the whole dose curve; as a rule, active = well fitted cell-killing curve with a large enough effect in the repeat runs; inconclusive = weak or mixed curves, or effect the other way; inactive = flat fitted curve, though single readings scatter.

Assay: qHTS assay to identify small molecule that activate the aryl hydrocarbon receptor (AhR) signaling pathway - cell viability counter screen (AID 743086);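 note: HepG2 liver cells carrying the AhR DRE luciferase reporter; nearly all actives have a fitted effect of over 45% in size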
Settings: HepG2-AhR-luc viability, CellTiter-Fluor, 24 h; series mostly up to 70.3 µM; viability change, negative = cytotoxic: at the top concentration
Excerpt: U.S. Tox21 Program National Center for Advancing Translational Sciences [NCATS] NIH Chemical Genomics Center [NCGC] U.S. Environmental Protection Agency [EPA] National Institutes of Environmental Health Sciences [NIEHS] National Toxicology Program [NTP] U.S. Food and Drug Administration [FDA] Tox21 Assay overview: The Aryl hydrocarbon Receptor (AhR), a member of the family of basic helix-loop-helix transcription factors, is crucial to adaptive responses to environmental changes. AhR mediates cellular responses to environmental pollutants such as aromatic hydrocarbons through induction of phase I and II enzymes but also interacts with other nuclear receptor signaling pathways A cell based HepG2-AhR-luc assay (HG2L7.5c1 cell line, developed by Dr. Michael S. Denison, University of California at Davis) was used to assess the activation of AhR. HepG2 (human hepatocellular carcinoma) cells were stably transfected with an Ah receptor-responsive firefly luciferase reporter gene plasmid containing 20 dioxin responsive elements and luciferase reporter gene. Increased luciferase activity can be used to identify the compounds that induce AhR activation. The cytotoxicity of the compounds screened against the HepG2-AhR-luc cell line was tested in parallel by measuring the cell viability using CellTiter-Fluor assay in the same wells.
Tox21 Assay Protocol Summary: 4000 cells in 5 uL/well were dispensed into white wall/solid bottom 1536-well plates using a Multidrop Combi (Thermo Fisher Scientific Inc., Waltham, MA) dispenser. After the assay plates were incubated at 37C for 5 h, 23 nL of compound or DMSO vehicle was transferred to the assay plates by a pintool station (Kalypsys, San Diego, CA). The plates were incubated at 37C for 24 hr. For cell viability measurement, 1 ul/well of CellTiter-Fluor reagent (Promega, Madison, WI) was added into the assay plates using a Flying Reagent Dispenser (FRD) (Aurora Discovery, CA),and then the assay plates were incubated at 37C for 30 min. The fluorescence intensity in the plates was measured using a ViewLux plate reader (PerkinElmer, Shelton, CT), followed by the addition of 4 uL of ONE-Glo Luciferase Assay reagent (Promega) using an FRD (Aurora Discovery). After the assay plates were incubated at room temperature for 30 min, luminescence intensity was measured using a ViewLux plate reader (Perkin Elmer).
% is set by controls: 0 for no effect and ±100 for the full control effect.

SMILES | viability change, negative = cytotoxic | Potency
COc1nc(N)nc2c1ncn2[C@@H]1O[C@H](CO)[C@@H](O)[C@@H]1O | -6.67% (inactive) | 
CCN1CCC[C@H]1CNC(=O)c1cc(S(N)(=O)=O)ccc1OC | 0.933% (inactive) | 
NC(=O)c1cn(Cc2c(F)cccc2F)nn1 | 2.97% (inactive) | 
CCc1ccc(O)c(OC)c1 | 1.64% (inactive) | 
CC(=O)Nc1c(I)cc(I)c(C(=O)O)c1I | 1.64% (inactive) | 
O=C(O)Cc1ccc(CCNS(=O)(=O)c2ccc(Cl)cc2)cc1 | 5.11% (inactive) | 
CCCCC(CC)COC(=O)c1ccccc1O (stereo not given) | 0.252% (inactive) | 
COC(=O)NN | 0.807% [at 95 µM] (inactive) | 
COC(=O)C1=C(C)NC(C)=C(C(=O)OC)C1c1ccccc1[N+](=O)[O-] | -24.2% (inactive) | 
O=C(O)COc1nn(Cc2ccccc2)c2ccccc12 | -1.45% (inactive) | 
CCOC(=O)[C@H](CCc1ccccc1)N[C@@H](C)C(=O)N1[C@H](C(=O)O)C[C@@H]2CCC[C@@H]21 | -6.96% (inactive) | 
CO[Si](CCCOCC1CO1)(OC)OC (stereo not given) |  | inactive
O=c1[nH]c(=O)n([C@H]2C[C@H](O)[C@@H](CO)O2)cc1I | -16.2% [at 32.5 µM] (inactive) | 
CCSC(=O)N(CC(C)C)CC(C)C | -0.0484% (inactive) | 
NCCCNCCSP(=O)(O)O | -0.665% (inactive) | 
CCCCCCCCCCCCCCCCC | 4.22% (inactive) | 
CC/C=C\CC/C=C/C(OCC)OCC | 4.32% (inactive) | 
CCCCCCOC(=O)CCCCC(=O)OCCCCCC | 18% (inactive) | 
C=C1CC[C@H]2C[C@@H]1C2(C)C | -7.51% (inactive) | 
Cc1ccc(=O)n(-c2ccccc2)c1 | 1.12% (inactive) | 

SMILES | viability change, negative = cytotoxic | Potency
CCC(C)S (stereo not given) | -4.09% [at 3.79 µM] (inactive) | 
OCCCC1CCCCC1 | -1.93% (inactive) | 
COC(=O)c1cc(C(=O)OC)cc(S(=O)(=O)O)c1 | -2.39% (inactive) | 
CCCN1CCCC[C@H]1C(=O)Nc1c(C)cccc1C | 3.18% (inactive) | 
CO/N=C(/C(=O)N[C@@H]1C(=O)N2C(C(=O)OCOC(=O)C(C)(C)C)=C(C)CS[C@H]12)c1csc(N)n1 | -3.05% (inactive) | 
CCC(=O)OC(C)c1ccccc1 (stereo not given) | 7.04% (inactive) | 
NCCc1cnc[nH]1 | -2.65% (inactive) | 
CCCCOCCOCCOCc1cc2c(cc1CCC)OCO2 | 10.7% (inactive) | 
COc1ccc(CCN(C)CCCC(C#N)(c2cc(OC)c(OC)c(OC)c2)C(C)C)cc1OC (stereo not given) | -21.2% (inactive) | 
NS(=O)(=O)c1ccc(C(=O)O)cc1 | 0.461% (inactive) | 
CC1=CC(C)C(C=O)CC1 (stereo not given) | 0.135% (inactive) | 
CCO/C([O-])=N/c1c[n+](N2CCOCC2)no1 | 13% [at 32.5 µM] (inactive) | 
CCOC(C)(C)C | 3.42% [at 95 µM] (inactive) | 
Nc1nc2c(ncn2COC(CO)CO)c(=O)[nH]1 | -1.98% [at 32.5 µM] (inactive) | 
CCOc1ccc(C(=O)OCCN(CC)CC)cc1 | 24.7% (inactive) | 
CCO[Si](CCC1CCC2OC2C1)(OCC)OCC (stereo not given) | -1.88% (inactive) | 
CC(=O)Nc1ccc(S(N)(=O)=O)cc1 | -2.42% (inactive) | 
CC(C)(O)C(=O)c1ccccc1 | 14.2% (inactive) | 
CCCCCCCCCCCCCC=O | 3.67% [at 8.47 µM] (inactive) | 
N[C@H](C(=O)O)c1ccc(O)cc1 | 0.76% (inactive) | 
